Assay outcomes deposited in PubChem BioAssay by National Center for Advancing Translational Sciences (NCATS).
Hits are enriched below; roughly 3.7% of the tested compounds scored in any of these assays.
GALK inh: qHTS Assay for Inhibitors of Human Galactokinase (GALK): NCGC Sytravon Library Screen | AID 1347072, 2019 | 44,000 tested, under 10 active | recombinant GALK, Kinase-Glo ATP luminescence, 1 h | Potency, µM (top dose mostly 57.5 µM), for inactives: at the top dose activity, negative = inhibition, actives largely listed as inhibitors;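 further: plate controls were full GALK reaction for no effect and reaction lacking GALK for full effect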
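Luminescent ATP-depletion readout (Kinase-Glo Plus, 10 min) after 1 h RT reaction of 5 nM GALK, 35 uM ATP, 100 uM galactose, pH 8.0 HEPES buffer. Decreased kinase activity scored as inhibition.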
DRV1 agonist: qHTS for Agonists of Human Resolvin D1 Receptor DRV1; Probable G-protein coupled receptor 32 (Homo sapiens), O75388; CHO-K1 GPR32 beta-arrestin PathHunter luminescence, 90 min; zero percent set by DMSO-only wells; activation, % at 76.9 µM; actives 2.5% (n = 48,000); AID 1346428, 2018;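 active means activation of at least 60% and not above a set upper limit, about 1 call in 100 departs from these limits; inconclusive means activation of 40% to 60%, or above that upper limit; inactive means activation under 40%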; further: 0% is about no effect
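Agonism was scored as beta-arrestin recruitment to ProLink-fused GPR32 in stably transfected CHO-K1 cells, giving a chemiluminescent beta-Gal signal; compounds were incubated 90 min at 37 °C.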
TSG101-PTAP inh: qHTS Validation Assay for Inhibitors of HIV-1 Budding by Blocking the Interaction of PTAP/TSG101: Sytravon Library Screen | Tumor susceptibility gene 101 protein (Homo sapiens), Q99816 | Fluorescence polarization, FITC-PTAP peptide/Tsg101, 20 min | Potency, µM (series often up to 115 µM), actives largely listed as inhibitors | 44,000 tested, under 10 active; further: potency means the concentration at half of the fitted maximal effect; 0% is about no effect
Target sequence (Q99816 whole entry, looked up): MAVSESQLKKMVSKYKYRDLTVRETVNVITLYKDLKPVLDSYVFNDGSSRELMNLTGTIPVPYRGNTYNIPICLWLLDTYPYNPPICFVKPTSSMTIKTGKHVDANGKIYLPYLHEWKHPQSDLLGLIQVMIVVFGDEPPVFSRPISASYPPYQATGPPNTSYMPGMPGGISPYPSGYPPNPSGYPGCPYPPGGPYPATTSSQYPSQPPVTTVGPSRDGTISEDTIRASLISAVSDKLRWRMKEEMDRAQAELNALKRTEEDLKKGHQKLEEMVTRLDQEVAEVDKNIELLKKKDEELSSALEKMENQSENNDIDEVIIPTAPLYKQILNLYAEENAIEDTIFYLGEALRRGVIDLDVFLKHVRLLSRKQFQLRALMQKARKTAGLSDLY
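Read-out is FITC fluorescence polarization. Compounds were added to Tsg101 binding domain (10 uM final), then FITC-PTAP peptide (50 nM final), 20 min at r.t. Total S+P intensity flags fluorescent compounds.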
FH mod: Identification of activators of human fumarate hydratase by quantitative high-throughput screening. Fumarate hydratase, mitochondrial (Homo sapiens), P07954. FH coupled MDH/diaphorase resazurin fluorescence, 15 min. Potency, µM (highest dose often 79.9 µM), inactives show at the top dose activity change, negative = inhibition, usual class: inhibitors. actives 0.22% (n = 54,000); further: potency means the concentration at half of the fitted maximal effect; on the % scale 0 is the no-effect control and ±100 the full control effect; the screen sought activators but most active calls are inhibition curves; nearly all actives have a fitted effect of over 45% in size
NTMT1 inh: Primary qHTS for Inhibitors of N-terminal methyltransferase 1 (NTMT1): MTaseGlo Assay | NTMT1 MTase-Glo SAH luminescence, purified enzyme | Potency, µM (doses to about 114 µM), for inactives: top-dose activity change, negative = inhibition, most hits filed as inhibitors | actives 2.5% (n = 59,000) | AID 1645870, 2021;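 further: potency means the concentration at half of the fitted maximal effect; plate controls were DMSO vehicle for no effect and no enzyme for full effect; nearly all actives have a fitted effect of over 65% in size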
Target sequence (Q9BV86 whole entry, looked up): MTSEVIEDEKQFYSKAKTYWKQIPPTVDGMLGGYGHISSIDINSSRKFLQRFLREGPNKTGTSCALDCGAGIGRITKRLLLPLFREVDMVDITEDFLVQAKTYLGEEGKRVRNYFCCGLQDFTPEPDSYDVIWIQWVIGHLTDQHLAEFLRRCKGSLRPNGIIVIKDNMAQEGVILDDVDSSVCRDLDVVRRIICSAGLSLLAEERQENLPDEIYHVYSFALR
B2AR arrestin ag: qHTS assay of beta-arrestin-biased ligands of beta2-adrenergic receptor: NCGC Sytravon Library Screen; Beta-2 adrenergic receptor (Homo sapiens), P07550; HTLA Tango cells, beta-arrestin recruitment, luciferase luminescence, 18 h; Potency, µM (titrated, usually from 46.1 µM), usual class: activators; 44,000 tested, under 10 active;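 further: potency means the concentration at half of the fitted maximal effect; 0% = DMSO and full agonism = EC100 isoproterenol or metaproterenol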
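Luminescence read-out: arrestin recruitment to recombinant beta2-AR releases tTA, inducing luciferase. Cells exposed 18 hr at 37 degrees C to up to 46 microM compound; %Activity from corrected signal, concentration-response curves classified by r2, magnitude and efficacy.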
* marks the source's active call; other numbers are inactive results; i = inactive; u = inconclusive; x = no result given; ! = repeats disagree; [ ] = another dose, or the depositor's remark. Unless noted, the call rests on the fitted dose curve; in most records, active means well fitted curve in the direction sought with a large enough effect; inconclusive means small, poorly fitted or top-dose-only effect, or another doubt; inactive means no such curve, though single readings can be large; an effect the other way counts as inactive or inconclusive.

SMILES | GALK inh | DRV1 agonist | TSG101-PTAP inh | FH mod | NTMT1 inh | B2AR arrestin ag
Cc1ccc(CN(C(=O)c2ccc(C(C)(C)C)cc2)c2ccccn2)o1 | 0.5% | 1.2 | i | -9.1% | -13.4% | i
CN1CCc2cccc3c2[C@H]1Cc1ccc(O)c(O)c1-3 | x | -13.9 | x | u | 22.4µM* | x
CC1=C(C(=O)OC(C)C)C(c2cccc([N+](=O)[O-])c2)C(C(=O)OC2CN(C(c3ccccc3)c3ccccc3)C2)=C(N)N1 (centres undefined) | x | 6.1 | x | -6.9%[53.3 µM] | 28.4%[57.5 µM] | x
CC(C)COc1ccc(C(=O)Nc2onc3c2CCCC3)cc1 | 4.2% | 114.2* | i | -29.6% | -2.9% | i
CCC(CC)Nc1nc(C)c(-c2ccc(OC(F)(F)F)cc2OC)nc1OC | x | x | x | u | 21.9%[57.5 µM] | x
Cc1ccccc1CNC(=O)c1ccc2[nH]c(C)c(C)c2c1 | -3.4% | -9.5 | i | -3.5% | 79.4µM* | i
Cc1ccc(C2C=C(c3ccc(Cl)cc3)Nc3nc(NS(=O)(=O)c4ccccc4)nn32)cc1 (centres undefined) | 2.3% | 73.0* | u | -13.3% | 2.7% | i
CC(=O)C1=C(c2ccc(Cl)c(Cl)c2)N(C(C)=O)n2cnnc2S1 | -2.3% | 2.4 | i | u | 56.2µM* | i
CC1=C(C(=O)Nc2ccccc2Cl)C(c2cccc(O)c2)n2ncnc2N1 (centres undefined) | 4.0% | -4.6 | i | -11.4% | 0.6% | i
Cc1ccc(/C=C/C(=O)Nc2nc(-c3cccs3)ns2)cc1 | 0.0% | 70.4* | i | -2.9% | 8.1% | i
O=C(NCC(c1cccs1)S(=O)(=O)c1cccs1)c1ccc(C(F)(F)F)cc1 (centres undefined) | 2.1% | 42.8 | i | -9.7% | 6.9% | i
Cc1cccc(C(=O)N2CCc3cc(-c4nc(NC(=O)Cc5ccc6c(c5)OCO6)sc4C)ccc32)c1 | x | x | x | x | -11.5% | x
CC(=O)c1cccc(NS(=O)(=O)c2ccc3[nH]c4c(c3c2)CCCCCC4)c1 | -5.8% | 100.3* | i | u | -5.6% | i
Cc1ccccc1-c1ccc(=O)n(CC(=O)NCCc2ccccc2)n1 | x | x | x | x | -18.4% | x
Cc1ccc(NC(=O)c2sc3nc4c(cc3c2N)CN(Cc2ccccc2)CC4)cc1 | 8.1% | 115.8* | i | -4.1% | -21.8% | i
Cc1ccc(Cn2c(C(=O)O)c(CNCc3cccs3)c3ccc(C)cc32)cc1 | 3.1% | 110.5* | i | -24.7% | -8.3% | i
CCOc1ccc(NC(=O)c2ccc3c(c2)CCN3S(=O)(=O)CC)cc1 | -13.1% | 67.4* | i | -0.4% | 14.0% | i
COc1cc(OC)c(NC(=O)CC(C)S(=O)(=O)c2ccc3c(c2)NC(=O)CO3)cc1Cl (centres undefined) | 3.1% | 73.4* | i | -4.6% | 9.4% | i
O=C(Nc1cccc(F)c1)c1ccc(-c2ccccc2)s1 | 7.2% | 68.3* | i | 7.9% | 2.6% | i
CN1CCN(C(=O)c2ccc3cc(CCNc4ncnc5ccc(C#N)cc45)ccc3c2)CC1 | x | x | x | 3.9% | -11.7%[57.5 µM] | x
O=C(O)c1ccc(O)c2ncc(NC3CCNCC3)cc12 | x | x | x | x | 2.3%[57.5 µM] | x
CN(C)c1ccc(/C=C(\C#N)c2nc3ccccc3c(=O)[nH]2)cc1 | 2.2% | -4.4 | i | -3.5% | 35.5µM* | i
Cc1ccc(F)c(NC(=O)Nc2ccc3snnc3c2)c1 | 5.1% | 68.1* | i | 6.2% | -1.9% | i
Cc1ccc(NC(=O)c2cnn3c(C)cc(C)nc23)cc1 | x | x | x | x | -1.2% | x
O=C(CCCn1c(=O)[nH]c2ccsc2c1=O)N1CCN(c2cccc(C(F)(F)F)c2)CC1 | 5.8% | 91.5* | i | -15.9% | -8.2% | i
SMILES | GALK inh | DRV1 agonist | TSG101-PTAP inh | FH mod | NTMT1 inh | B2AR arrestin ag
Cc1ccc2nc3sc(C(=O)NCCN4CCOCC4)cc3cc2c1 | x | x | x | x | -0.4%[57.5 µM] | x
O=C(CN1C(=O)COc2ccc(S(=O)(=O)NC3CCCC3)cc21)Nc1ccc(Cl)cc1 | -0.7% | 103.6* | i | -20.7% | u | i
COc1ccc(NC(=O)c2sc3nc4c(cc3c2N)CN(Cc2ccccc2)CC4)cc1 | -1.2% | 10.3 | i | -16.3% | u | i
O=C(CCCCCCC(=O)Nc1ccc([C@H]2O[C@@H](CSc3nc(-c4ccccc4)c(-c4ccccc4)o3)C[C@@H](c3ccc(CO)cc3)O2)cc1)NO | x | x | x | -6.0% | 42.9µM*! | x
O=c1ccc2ccc(OCCCCN3CCN(c4cccc5sccc45)CC3)cc2[nH]1 | x | x | x | 5.4% | u | x
O=C(CCCCn1c(=O)[nH]c2ccsc2c1=O)N1CCN(c2cccc(Cl)c2)CC1 | 6.0% | 71.9* | i | -21.5% | 0.0% | i
COc1ccc2nc3cc(Cl)ccc3c(Nc3cc(CN4CCCC4)c(O)c(CN4CCCC4)c3)c2n1 | x | x | x | 0.4%[53.3 µM] | u | x
COc1cc2c(cc1OC)N1C(=O)C[C@]34C=CCN5CC[C@@H]2[C@@H](CC3)[C@]514 | x | x | x | 17.5%[53.3 µM] | 34.4%[29.8 µM] | x
CC1=C(C(=O)Nc2nccs2)C(c2ccccc2Br)N=C(Nc2nc3ccccc3o2)N1 (centres undefined) | x | x | x | x | 16.5% | x
CC(C)=CCCC(C)=CCCC(C)=CCSc1ccccc1C(=O)O | x | x | x | -18.5%[53.3 µM] | u | x
O=C(O)C(O)Cc1ccc(O)c(O)c1 (centres undefined) | x | x | x | -11.9%[53.3 µM] | 89.1µM*! | x
